Screens as filed in PubChem BioAssay.
Pf growth 48h: Primary qHTS for delayed death inhibitors of the malarial parasite plastid, 48 hour incubation. P. falciparum luciferase growth in erythrocytes, 48 h. Potency, µM (series often up to 28.7 µM), inactives show at the top dose activity change, negative = inhibition, usual class: inhibitors. 310,000 compounds, 5.9% hits. AID 504832, 2011; further: on the % scale 0 is the no-effect control and ±100 the full control effect
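Growth was read as firefly luciferase luminescence after a 48 h, 37 C, 5% CO2 exposure of compounds to reporter-bearing P. falciparum cultures (0.1% parasitemia, 2% hematocrit final) in Albumax-supplemented RPMI 1640.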
SARS PLP yeast: qHTS of Yeast-based Assay for SARS-CoV PLP. S. cerevisiae expressing SARS-CoV PLpro, growth rescue. Potency, µM (series often up to 32.9 µM), for the others: at the highest dose activity, positive = growth rescue, actives largely listed as activators. 330,000 compounds, 0.19% hits. AID 485353, 2010; calls by dose curve; further: 0% is about no effect; nearly all actives have a fitted effect of over 55% in size
Pf growth 96h: Primary qHTS for delayed death inhibitors of the malarial parasite plastid, 96 hour incubation; P. falciparum luciferase reporter growth, 96 h; 320,000 compounds, 6.9% hits; AID 504834, 2011; Potency, µM (titrated, usually from 28.7 µM), for inactives: top-dose activity change, negative = inhibition, hits mostly inhibitors; further: on the % scale 0 is the no-effect control and ±100 the full control effect
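Compounds incubated with erythrocytes infected by luciferase-expressing P. falciparum (2% hematocrit, 0.05% parasitemia final) for 96 hours, 37 C in 5% CO2. Growth inhibition scored as decreased luciferase luminescence.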
AMA1 RON2 block: qHTS for Inhibitors of AMA1-RON; Towards Development of Antimalarial Drug Lead: Primary Screen; Plasmodium falciparum AMA1 (3D7) - RON2 peptide interaction; AlphaScreen AMA1-biotinylated RON2 peptide binding; Potency, µM (highest dose often 58.2 µM), for inactives: at the highest dose activity change, negative = inhibition, most hits filed as inhibitors; 360,000 compounds, 0.2% hits; AID 720542, 2013;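 further: 0% = vehicle wells and -100% = peptide control; nearly all actives have a fitted effect of over 45% in size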
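AMA1 (3D7) with his tag at 25 nM final met compounds first, then biotinylated RON2 peptide at 25 nM; detection used donor plus acceptor beads, 10 µg/mL apiece, read by AlphaScreen after 30 min at room temperature.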
Starred values were filed as active, the others as inactive; u = inconclusive; x = not tested or not shown. Rows were chosen to be rich in hits. Some 9.4% of all compounds tested hit in one or more screens of this group. Unless noted, the call rests on the fitted dose curve; in most records, active means well fitted curve in the direction sought with a large enough effect; inconclusive means small, poorly fitted or top-dose-only effect, or another doubt; inactive means no such curve, though single readings can be large; an effect the other way counts as inactive or inconclusive. Potency means the concentration at half of the fitted maximal effect.

SMILES | Pf growth 48h | SARS PLP yeast | Pf growth 96h | AMA1 RON2 block
Cc1cc2c3c(c1)C1(C(=O)N3C(C)(C)CC2C)C(C#N)=C(N)Oc2n[nH]c(C)c21 (stereo not given) | 12µM* | -4% | x | -8%
C[C@H](NC(=O)c1nc[nH]c1C(=O)NCCCCCNC(=O)OC(C)(C)C)C(=O)OCc1ccccc1 | 47% | -1% | 0% | 153%
Cn1c(N2CCOCC2)c(/C=N/O)c2ccccc21 | 6% | 0% | 0% | -8%
C=CC[C@@H]1/C=C(\C)C[C@H](C)C[C@H](OC)[C@H]2O[C@@](O)(C(=O)C(=O)N3CCCC[C@H]3C(=O)O[C@H](/C(C)=C/[C@@H]3CC[C@@H](O)[C@H](OC)C3)[C@H](C)[C@@H](O)CC1=O)[C@H](C)C[C@@H]2OC | 1.7µM* | x | 1.5µM* | x
O=C(NCC(=O)N1CCCC1)c1ccccc1F | 58% | -28% | 89% | -8%
Cc1ccc(Cn2cc(/C=N/NC(=O)Cc3nnc(NC(=O)c4ccc(C)cc4)s3)c3ccccc32)cc1 | 54% | -2% | -10% | 27%
Clc1ccc(SCc2cn3ccsc3n2)cc1 | -20% | -6% | 10µM* | 9%
COc1cccc(C2=CC(c3ccc(N(C)C)cc3)n3ncnc3N2)c1 (stereo not given) | 10µM* | -11% | 10% | x
FC(F)(F)c1cc(-c2ccco2)nc(NCc2cccnc2)n1 | 12µM* | -2% | u | -4%
N#C/C(=C(/O)CSc1n[nH]c(N)n1)c1nc2ccccc2[nH]1 | -2% | 0% | 82% | 106%
COc1ccc(S(=O)(=O)NCCN2CCOCC2)c(C)c1C | 16% | 0% | -11% | -9%
O=C(CSC1=NCCS1)NC(NC(=O)CSC1=NCCS1)c1ccccc1 | 0% | 2% | -21% | 3%
O=S(=O)(c1ccccc1)[C@@]1(c2ccccc2)C[C@@H]2ON=C(c3cccc(Br)c3)[C@@H]2C1 | 12µM* | -1% | u | -1%
CNC(=O)c1cc(C(=O)c2ccc(C(F)(F)F)cc2F)c[nH]1 | 243% | -2% | 117% | 6%
CCCCC(=O)NC(c1ccc(OC)cc1)c1ccc2cccnc2c1O (stereo not given) | x | x | x | 0%
O=C(COc1cc(O)c2c(=O)cc(-c3ccccc3)oc2c1)c1cccc([N+](=O)[O-])c1 | 4.1µM* | 5% | 0% | 3%
CCOC(=O)C1=C(c2ccccc2)O/C(=C(/C#N)C(F)(F)F)S1 | 9.3µM* | -1% | x | x
CN(C)c1ccc(CC(=O)N2CCCC(c3cc(C(=O)Nc4ccc(C(C)(C)C)cc4)no3)C2)cc1 (stereo not given) | x | x | x | 13µM*
Cc1cnc(NC(=O)Nc2ccc(Cl)cc2)s1 | 141% | -5% | -4% | 2%
COc1ccc(C2CCCN2C(=S)Nc2ccc(C)cc2Cl)cc1OC (stereo not given) | -27% | 3% | 14% | 0%
COc1ccc(S(=O)(=O)CCC(=O)NCCc2ccc(S(N)(=O)=O)cc2)cc1 | -12% | -5% | 9.3µM* | 0%
O=C(c1ccc(-c2ccccc2)cc1)N1CCCC1 | 64% | 1% | 59% | 14%
C/C=C/C(=O)Nc1cccc(C2=NOC3(C2)C[C@@H](C(N)=O)N(C(=O)C(c2ccccc2)c2ccccc2)C3)c1 (stereo not given in full) | 12µM* | 1% | 13µM* | 0%
O=C(Nc1ccccc1-c1ccccc1)NC1CC2CCCC(C1)N2Cc1ccc(F)cc1 (stereo not given) | 12µM* | 1% | 34% | -12%
O=c1cc(CSc2nnc(COc3ccccc3)o2)c2ccccc2[nH]1 | u | 0% | 13% | -6%
SMILES | Pf growth 48h | SARS PLP yeast | Pf growth 96h | AMA1 RON2 block
CN(C)c1ccc(CNn2cnnc2SCc2ccccc2F)cc1 | 15% | -2% | x | -19%
COc1ccc(C(=O)N/C(=C\c2cn(C)c3ccccc23)C(=O)N2CCN(C)CC2)cc1 | u | -5% | 42% | 8%
O=C(N/N=C/c1ccc(Br)s1)c1ccc([N+](=O)[O-])cc1 | 2.1µM* | 0% | -11% | 11%
CC(=O)Nc1cccc(-n2nnc(SCC(=O)c3ccccc3)n2)c1 | 154% | 0% | 101% | 0%
COC(=O)[C@@]1(Cc2ccc(F)cc2)[C@H]2c3cc(C(=O)N4CCCC4)n(CCc4c[nH]c5ccc(OC)cc45)c3C[C@H]2CN1C(=O)c1ccccc1 | u | 7% | 1µM* | x
CCN(CC)CCNC(=O)c1cc2c(-c3cccc(OC)c3)nn(C)c2s1 | 1.5µM* | 2% | u | -9%
CCOC(=O)c1c(NC(=O)CSc2nnnn2-c2ccccc2OCC)sc2c1CC(C)(C)NC2(C)C | 10µM* | -7% | 8.3µM* | -8%
Cc1ccc2oc(C(=O)N(Cc3ccc(N(C)C)cc3)C3CCS(=O)(=O)C3)c(C)c2c1 (stereo not given) | u | -10% | 4.7µM* | 28µM*
O=C(NN1CCOCC1)c1cc(-c2ccc(Cl)c(Cl)c2)nc2ccccc12 | 16% | 12% | 10% | -24%
CC1=C(C(=O)NCCN2CCN(C)CC2)C2(CCC(C)CC2)OC1=O (stereo not given) | 32% | 3% | 0% | -4%
COc1ccc(-n2c(SCC(=O)Nc3cc(C)on3)nc3c([nH]c4ccccc43)c2=O)cc1OC | 10µM* | -1% | 6.6µM* | 21%
O=[N+]([O-])c1cccc(/C=N/Nc2nc(NCc3ccccc3)nc(N3CCOCC3)n2)c1 | u | -19% | u | -1%
COC(=O)[C@@]1(Cc2ccc(F)cc2)[C@H]2c3cc(C(=O)N(C)C)n(CCc4ccccn4)c3C[C@H]2CN1C(=O)c1ccccc1 | 2.6µM* | 11% | 3.3µM* | 6%
